An excerpt weighted towards active compounds, which were near 3.1% of everything screened.
D3 antag: qHTS of D3 Dopamine Receptor Antagonist: qHTS. D(3) dopamine receptor (Homo sapiens), P35462. D3R cells, DiscoveRx beta-arrestin luminescence, antagonist mode; active compounds read low. max response, negative = inhibition, %. 360,000 tested, 2.5% active; in the data active = max response below about -50%; inconclusive = no clear call, values can overlap the other calls; also: % is scaled to controls: 0 for no effect and ±100 for the full control effect
Target sequence (P35462 whole entry, looked up): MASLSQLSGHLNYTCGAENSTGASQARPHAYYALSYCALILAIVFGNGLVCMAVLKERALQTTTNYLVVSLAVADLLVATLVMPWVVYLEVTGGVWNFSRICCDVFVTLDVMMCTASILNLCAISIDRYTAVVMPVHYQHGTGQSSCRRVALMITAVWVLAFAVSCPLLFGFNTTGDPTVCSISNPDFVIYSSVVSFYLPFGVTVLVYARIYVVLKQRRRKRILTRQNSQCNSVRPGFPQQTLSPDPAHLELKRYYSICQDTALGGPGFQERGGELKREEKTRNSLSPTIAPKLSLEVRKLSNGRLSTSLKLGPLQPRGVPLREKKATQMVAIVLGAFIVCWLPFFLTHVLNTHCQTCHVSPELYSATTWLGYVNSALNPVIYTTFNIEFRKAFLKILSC
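Cells expressing the human receptor were seeded at 1500 cells/well, incubated overnight at 37 degrees C in 5% CO2, then exposed to library compounds with dopamine controls for 90 minutes at 37 degrees C before luminescent detection.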
DRD3 agonist: qHTS of D3 Dopamine Receptor Agonist: qHTS. D3R DiscoveRx beta-arrestin cells, luminescence, 90 min. D(3) dopamine receptor (Homo sapiens), P35462. max activation, %. 410,000 tested, 0.58% active; in the data active = max activation above about 30%; also: 0% is about no effect
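Agonist-mode cell screen: cells plated at 1500/well and incubated overnight at 37 °C, then exposed to library compounds for 90 min at 37 °C. Detection reagent was added for 30–60 min at room temperature, and luminescence was read.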
RGS4 inhibitor: Inhibitors of Regulator of G Protein Signaling (RGS) 4: qHTS. Regulator of G-protein signaling 4 (Homo sapiens), P49798. Transcreener GDP fluorescence polarization, RGS4-accelerated GTP hydrolysis. Potency, µM (doses to about 114 µM), inactives show top-dose activity change, negative = inhibition, most hits filed as inhibitors. 390,000 tested, 0.039% active. AID 504845, 2011; active = well fitted inhibition curve with a large enough effect; inconclusive = small, poorly fitted or top-dose-only effect; inactive = no such curve, though single readings can be large or run the other way; also: potency is read from the fitted curve at half-maximal effect; % is scaled to controls: 0 for no effect and ±100 for the full control effect; nearly all actives have a fitted effect of over 75% in size
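MLSMR compounds (23 nl, pin-transferred) preincubated 10 min at room temperature with a 500nM (2x) first reagent, then RGS4 at 900nM (2x) plus Transcreener GDP mix added; fluorescence polarization (620/688 nm) read before and after 90 min at 30 °C.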
uPA generation: qHTS for Inhibitors of Cell Surface uPA Generation; cell surface uPA generation assay, qHTS; Potency, µM (titrated, usually from 38.3 µM), for the others: at the top dose activity change, negative = inhibition, actives largely listed as inhibitors; 330,000 tested, 0.31% active; AID 540303, 2011; active = well fitted inhibition curve with a large enough effect; inconclusive = small, poorly fitted or top-dose-only effect; inactive = no such curve, though single readings can be large or run the other way; tested in mouse RAW 264.7 cells; also: potency is read from the fitted curve at half-maximal effect; % is scaled to controls: 0 for no effect and ±100 for the full control effect; nearly all actives have a fitted effect of over 55% in size
The depositor's hits bear a star; ? = inconclusive; / = not tested or not shown; [ ] = another dose, or the depositor's remark.

SMILES	D3 antag	DRD3 agonist	RGS4 inhibitor	uPA generation
CCS(=O)(=O)N1CCN(C(=O)c2cccnc2)CC1	27	3	-33%	4%
Cc1cccc(CS(=O)(=O)c2ncc(Cl)c(C(=O)Nc3c(C)cccc3C)n2)c1	-100*	-24	?	?
COc1cc2c(cc1OC)C(=Cc1ccc(N(C)C)cc1)C=C2	14	33*	-13%	-6%
COc1ccc(OC)c(NC(=O)CSc2nccn2-c2cc(C)cc(C)c2)c1	/	-13	-35%	/
O=C(NCc1cccnc1)c1cc(C2CCCN(C(=O)c3cccs3)C2)on1 (configuration not stated)	-123*	-22	/	/
Cc1ccc(-c2cc(=O)c3ccccc3[nH]2)cc1	13	-12	24%	11µM*
COC(=O)c1c(-c2ccc(OC)cc2)sc2ccc(-c3ccc4c(c3)OCO4)cc12	1	5	-3%	11%
COc1ccccc1CN1C2CCCC1CC(NC(=O)/C=C/c1ccccc1)C2 (configuration not stated)	-65*	-16	-19%	-9%
CCc1ccc(C(=O)/C=C2\Sc3ccccc3NC2=O)cc1	-147*	-10	?	-5%
O=C(Nc1c(-c2ccccc2)[nH][nH]c1=O)c1ccc(-c2ccccc2)cc1	-22	-14	/	/
CCOC(=O)Cc1csc(NC(=O)CN2CCCCC2)n1	-55*	-8	19%	1%
Cc1ccc(Cn2c(CN3CCC(C(=O)O)CC3)cc3ccccc32)cc1	/	8	-1%	/
CC(C)(C)OC(=O)N1CCC(NC(=O)c2nc[nH]c2C(=O)NC2CCN(C(=O)OC(C)(C)C)CC2)CC1	13	7	8%	21%
Cc1noc(C)c1COc1ccc(C(=O)O)cc1	-16	33*	4%	-2%
CCN1CCc2nc(SCC(=O)Nc3ccc(OC)cc3)c(C#N)cc2C1	-70*	9	-51%	-5%
O=S(=O)(Nc1cc(Sc2ncn[nH]2)c(O)c2ccccc12)c1ccccc1	-100*	-5	?	-13%
COc1ccc(C)cc1-n1c(SCC(=O)NCC2CCCO2)nc2c([nH]c3ccccc32)c1=O (configuration not stated)	-3	-6	-23%	9%
CCCn1c2ccccc2c2cnn(CC(=O)N(Cc3ccccc3)C(C)C)c(=O)c21	/	-11	-5%	/
O=C(CSc1nnc(-c2ccccc2Cl)o1)Nc1ccccn1	12	2	3%	10µM*
COc1ccc(-c2cc(C(=O)Nc3nc4c(C)cccc4s3)c3ccccc3n2)cc1OC	26	33*	-22%	11%
COc1ccccc1OCC(=O)Nc1ccc(-c2nnc(-c3ccco3)o2)cc1	-6	-3	-6%	5%
CC1Cc2ccccc2N1C(=O)CN1CCN(Cc2ccccc2)CC1 (configuration not stated)	-78*	-11	15%	-27%
CCOC(=O)c1oc2ccccc2c1NC(=O)c1ccccc1OC	39	50*	26%	/
Cc1ccc2nc(N3CCN(C)CC3)c(C#N)cc2c1	?	-15	-6%[11.4 µM]	-2%
CCCC(=O)N1CCOCC1c1cc(C(=O)Nc2ccccc2)no1 (configuration not stated)	5	5	/	/
SMILES	D3 antag	DRD3 agonist	RGS4 inhibitor	uPA generation
O=C(Nc1ccc(C(F)(F)F)cc1)C1CCC(CNS(=O)(=O)c2cccc3nsnc23)CC1 (configuration not stated)	/	2	6%	/
C#CCOCCOCCOCCNc1nc(N2CCN(C(=O)[C@H]([C@@H](C)CC)n3cc(CCCN=C(N)N)nn3)CC2)nc(N2CCN(C(=O)[C@H](CCCCN)n3cc(CCC(=O)O)nn3)CC2)n1	17	48*	-20%	4%
Cc1cc(NC(=O)CSc2nc(-c3cccs3)nc3ccccc23)no1	4	-7	-4%	1.8µM*
O=C(CCN1CCN(c2ccccc2)CC1)c1ccc(Cl)cc1	-70*	-3	-39%	-8%
O=C(CSc1nc2c([nH]c3ccccc32)c(=O)n1-c1ccccc1F)NCC1CCCO1 (configuration not stated)	-78*	-29	5%	10%
Cc1ccc(/C(=C\CN2CCCC2)c2cccc(/C=C/C(=O)O)n2)cc1	/	-11	/	/
